# Test results published in PubChem BioAssay.
# Records with an inconclusive call do not appear. Active and inactive are the calls of the source.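 The calls were made as follows, unless noted: active = luciferase signal above three times the same-plate solvent-only control wells; inactive = the rest.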
# Experiments:
# [1] = molecular target: Mitogen-activated protein kinase 7 (Homo sapiens) (UniProt Q13164); test: Gal4-ERK5 driven luciferase induction – cell-based, HTS, primary screen (AID 1508626); details: HeLa Gal4-ERK5 transactivation, 18 h, at 5 µM, stronger effect = higher value;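 also: luciferase driven by Gal4-ERK5 fusion binding five Gal4 sites before minimal TATA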
# Mitogen-activated protein kinase 7 (Homo sapiens), sequence (Q13164 whole entry, looked up, the tested form may be a part): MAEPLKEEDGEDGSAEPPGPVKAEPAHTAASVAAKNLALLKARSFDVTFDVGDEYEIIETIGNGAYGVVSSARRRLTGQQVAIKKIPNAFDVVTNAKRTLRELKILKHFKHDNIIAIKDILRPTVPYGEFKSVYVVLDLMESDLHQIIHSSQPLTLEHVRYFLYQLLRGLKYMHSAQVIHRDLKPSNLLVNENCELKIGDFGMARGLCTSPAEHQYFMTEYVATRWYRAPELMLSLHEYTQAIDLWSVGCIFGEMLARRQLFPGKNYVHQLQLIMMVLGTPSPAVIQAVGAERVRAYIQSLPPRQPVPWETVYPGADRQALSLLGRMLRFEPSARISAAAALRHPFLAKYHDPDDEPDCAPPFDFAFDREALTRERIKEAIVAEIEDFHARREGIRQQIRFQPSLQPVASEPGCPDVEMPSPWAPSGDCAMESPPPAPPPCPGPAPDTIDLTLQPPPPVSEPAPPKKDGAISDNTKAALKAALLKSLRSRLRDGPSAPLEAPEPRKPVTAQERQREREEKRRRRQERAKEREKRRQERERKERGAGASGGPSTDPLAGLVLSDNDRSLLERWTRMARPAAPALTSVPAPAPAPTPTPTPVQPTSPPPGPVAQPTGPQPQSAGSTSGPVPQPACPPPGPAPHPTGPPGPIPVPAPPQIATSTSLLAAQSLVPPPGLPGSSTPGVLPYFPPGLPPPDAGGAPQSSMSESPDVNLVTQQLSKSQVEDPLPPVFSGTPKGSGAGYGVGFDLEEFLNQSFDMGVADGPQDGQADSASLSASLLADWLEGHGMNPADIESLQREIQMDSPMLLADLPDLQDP
# [2] = compounds altering circadian rhythm period length – cell-based, LOPAC library, luminescence reporter (AID 2774; call rule not given here;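 also: values are relative to mean of DMSO wells on each plate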); details: circadian reporter cells, at 7 µM, actives lie on both sides
# [3] = compounds altering viability of human ES cells (AID 493140; call rule not given here;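 also: cells exposed to compounds for four days before counting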); details: human embryonic stem cell survival screen; stronger effect = higher value
# [4] = tested on: Hepatitis C virus NS3 helicase; test: blockers of NS3h binding to ssDNA – biochemical, fluorescence polarization, LOPAC1280 library, primary screen (AID 687035; in the data active = inhibition above about 37%); details: Purified HCV NS3 helicase, Cy5-dT15 ssDNA binding fluorescence polarization; stronger effect = higher value; concentration not given here
# [5] = compounds altering Cy5-DNA-NS3h complex signal – biochemical, LOPAC1280, artefact control for HCV NS3 helicase inhibitor project (AID 687037; call rule not given here); details: Cy5-DNA-NS3h complex fluorescence interference counterscreen
# [6] = blockers of cellular phospholipid synthesis – cell-based, LOPAC library, screen 4, primary screen (AID 1347384; call rule not given here); details: animal cells, phospholipid biosynthesis inhibition screen; at 10 µM
# [7] = viability loss in pontine glioma line – cell-based, SU-DIPG-IV, MIPE4.0, CellTiter-Glo, qHTS, dose response (AID 1347063; cut-off not given, nearly all actives have AC50 up to about 30 µM;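 also: compound exposure lasted 48 hours before the viability readout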); details: CellTiter-Glo ATP luminescence
# [8] = viability loss in pontine glioma line – cell-based, SU-DIPG-XIII, MIPE5.0, CellTiter-Glo, qHTS, dose response (AID 1347064; cut-off not given, nearly all actives have AC50 up to about 23 µM); details: CellTiter-Glo ATP luminescence
# [9] = growth inhibition of DIPG cells – cell-based, MIPE4.0 library, CellTiter-Glo luminescence, qHTS (AID 1347066; cut-off not given, nearly all actives have AC50 up to about 30 µM;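 also: cells exposed to compound for 48 hours before readout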); details: SU-DIPG-VI viability, CellTiter-Glo ATP luminescence
# [10] = JHH-DIPG-1 glioma cell viability, MIPE5.0 library, CellTiter-Glo luminescence, qHTS (AID 1347067; cut-off not given, nearly all actives have AC50 up to about 26 µM;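 also: cells exposed to compound for 48 hours before readout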); details: JHH-DIPG-1 glioma viability, CellTiter-Glo ATP luminescence
# [11] = growth inhibition, single agent or in combination, cell-based, chromothripsis tumors, cisplatin or BGB combos (AID 1671449; in the data active = inhibition above about 80%;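 also: cells exposed for 96 hours; 0% = vehicle DMSO and 100% = killing by high DMSO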); details: LFS_MB_P medulloblastoma cells
# [12] = growth inhibition, single agent and combos, cell-based, chromothripsis tumors, cisplatin or BGB combos (AID 1671450; in the data active = inhibition above about 80%;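 also: cells exposed to compound for four days; 0% = vehicle DMSO and 100% = cell killing by high DMSO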); details: HDN33 neuroblastoma cells, stronger effect = higher value
# [13] = growth inhibition, single agents and combos, ICB984, cell-based, cisplatin or BGB combos, synergistic combos for chromothripsis tumors (AID 1671451; call rule not given here;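 also: cells exposed for 96 hours before readout; 0% = vehicle DMSO and 100% = killing by high DMSO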); details: ICB984 medulloblastoma cells, drug combinations, stronger effect = higher value
# [14] = growth inhibition, single agents and combos, HTB85, cell-based, BGB or cisplatin IC20 combos, synergistic combos for chromothripsis tumors (AID 1671453; in the data active = inhibition above about 80%;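 also: cells exposed for 96 hours before readout; 0% = vehicle DMSO and 100% = high DMSO killing control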); details: HTB85 osteosarcoma cells, drug combinations, stronger effect = higher value
# [15] = growth inhibition, MDA-MB-436, cell-based, BGB or cisplatin combos, synergistic combos for chromothripsis tumors (AID 1671458; call rule not given here;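 also: cells exposed for 96 hours; 0% = vehicle DMSO and 100% = killing by high DMSO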); details: MDA-MB-436 breast carcinoma growth inhibition, drug combinations, stronger effect = higher value
# [16] = BT084 cell growth, single and combined drugs, ICGC_MB145, cisplatin and BGB IC40 combos (AID 1671461; in the data active = inhibition above about 80%;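 also: cells exposed to drugs for 96 hours; 0% = vehicle DMSO and 100% = high DMSO full killing control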); details: BT084 medulloblastoma cells, drug combinations, stronger effect = higher value
# [17] = RCMB18 cell growth, single agent and combined, cisplatin and BGB IC40 combos (AID 1671462; in the data active = inhibition above about 80%;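 also: cells exposed to compound for four days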); details: RCMB18 medulloblastoma cells, stronger effect = higher value
# [18] = CRL1545 cell growth, single agent and combined, cisplatin and BGB IC20 combos (AID 1671464; in the data active = inhibition above about 80%;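 also: cells exposed to compound for 96 hours before readout; 0% = vehicle DMSO and 100% = high DMSO killing control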); details: CRL1545 osteosarcoma cells, stronger effect = higher value
# [19] = measured here: with BGB IC20 combination, at 0.5 µM
# [20] = measured here: with cisplatin IC20 combination, at 0.5 µM
structure (smiles),measurement,setting,value
CNCc1ccccc1,luciferase signal,[1],56 AU (inactive)
CCCCCCCCCCOc1cc2c(=O)c(C(=O)OCC)c[nH]c2cc1OCC,luciferase signal,[1],44 AU (inactive)
C[N+](C)(C)CCCCCCCCCC[N+](C)(C)C,period change,[2],0.03 h (inactive)
same,survival,[3],4 (inactive)
same,inhibition,[4],2% (inactive)
same,fluorescence ratio (interference),[5],1 (inactive)
same,outcome,[6],inactive
same,luciferase signal,[1],60 AU (inactive)
CN(C)CCCOc1nn(Cc2ccccc2)c2ccccc12,survival,[3],9 (inactive)
same,luciferase signal,[1],92 AU (inactive)
O=C1c2ccccc2C(=O)C1c1ccc(Br)cc1,luciferase signal,[1],56 AU (inactive)
NCCNCCNCCN,luciferase signal,[1],64 AU (inactive)
CC1(C)[C@@H]2CC[C@@]1(C)C(=O)C2,luciferase signal,[1],52 AU (inactive)
CCOC(=O)c1ccc(O)cc1,luciferase signal,[1],64 AU (inactive)
COc1cc(N)c(Cl)cc1C(=O)NC1CCN(CCCOc2ccc(F)cc2)CC1OC (stereo unspecified),survival,[3],0.75 (inactive)
OC1C(O)C(O)C(O)C(O)C1O (stereo unspecified),luciferase signal,[1],40 AU (inactive)
Nc1ncn([C@H]2C[C@H](O)[C@@H](CO)O2)c(=O)n1,outcome,[7],inactive
same,outcome,[8],inactive
same,outcome,[9],inactive
same,outcome,[10],inactive
same,inhibition,"[11]; at 0.5 µM, stronger effect = higher value",6.06% (inactive)
same,inhibition,"[11]; measured here: combination with BGB IC20, at 0.005 µM",-1.4%
same,inhibition,"[11]; measured here: combination with BGB IC40, at 0.005 µM",-3.75%
same,inhibition,"[11]; measured here: combination with BGB IC40, at 0.05 µM",-40.3%
same,inhibition,"[11]; measured here: combination with cisplatin, at 0.5 µM, stronger effect = higher value",19.6%
same,inhibition,"[11]; measured here: combination with cisplatin, at 5 µM, stronger effect = higher value",18%
same,inhibition,"[12]; BGB combo, at 5 µM",50.3%
same,inhibition,[12]; at 0.5 µM,24.3% (inactive)
same,inhibition,"[12]; cisplatin combo, at 5 µM",54.4%
same,inhibition,[12]; [19],30.2%
same,inhibition,[12]; [20],11.6%
same,inhibition,"[12]; single agent, at 5 µM",52.1%
same,inhibition,"[13]; BGB IC20 combo, at 0.005 µM",-3.18%
same,inhibition,"[13]; BGB IC40 combo, at 0.005 µM",-34%
same,inhibition,"[13]; BGB IC40 combo, at 0.05 µM",-19.3%
same,inhibition,[13]; at 0.5 µM,-18% (inactive)
same,inhibition,"[13]; cisplatin combo, at 0.05 µM",-23.6%
same,inhibition,"[13]; cisplatin combo, at 0.5 µM",-14.1%
same,inhibition,"[13]; cisplatin combo, at 5 µM",-50.9%
same,inhibition,"[13]; measured here: 5 uM single agent, at 5 µM",-6.92%
same,inhibition,[14]; at 0.5 µM,3.38% (inactive)
same,inhibition,"[14]; measured here: with BGB IC20, at 0.5 µM",2.59%
same,inhibition,"[14]; measured here: with BGB IC20, at 5 µM",19.3%
same,inhibition,"[14]; measured here: with cisplatin IC20, at 0.5 µM",-6.21%
same,inhibition,"[14]; measured here: with cisplatin IC20, at 5 µM",27.4%
same,inhibition,"[14]; single agent, at 5 µM",40.2%
same,inhibition,[15]; at 0.5 µM,17.4% (inactive)
same,inhibition,"[15]; measured here: BGB combination, at 0.5 µM",28.5%
same,inhibition,"[15]; measured here: BGB combination, at 5 µM",26.2%
same,inhibition,"[15]; measured here: cisplatin combination, at 0.5 µM",6.25%
same,inhibition,"[15]; measured here: cisplatin combination, at 5 µM",4.64%
same,inhibition,[16]; at 0.5 µM,-3.99% (inactive)
same,inhibition,"[16]; cisplatin combination, at 0.5 µM",-10.2%
same,inhibition,"[16]; cisplatin combination, at 5 µM",16.2%
same,inhibition,"[16]; measured here: BGB IC40 combination 0.05 uM, at 0.05 µM",-0.777%
same,inhibition,"[16]; single agent, at 5 µM",-11.6%
same,inhibition,[17]; at 0.5 µM,-2.53% (inactive)
same,inhibition,"[17]; cisplatin combo, at 5 µM",-31%
same,inhibition,"[17]; measured here: BGB IC40 combination, at 0.05 µM",7.83%
same,inhibition,"[17]; measured here: combination with cisplatin, at 0.5 µM",-5.57%
same,inhibition,"[17]; single agent, at 5 µM",7.32%
same,inhibition,[18]; at 0.5 µM,-20.4% (inactive)
same,inhibition,[18]; [19],-0.059%
same,inhibition,[18]; [20],-32.7%
same,inhibition,"[18]; single agent, at 0.05 µM",-13.4%
same,inhibition,"[18]; single agent, at 5 µM",5.37%
